# From PubChem BioAssay (Tox21)
# Where “and” joins values, the source holds several entries; their conditions need not be identical. Equal entries are not always repeated. Records with an inconclusive call do not appear. A call without a number means that no potency is given here. Some compounds were tested as several samples or in several runs, with calls that do not always agree. Calls of active or inactive are those of the source. Unless noted, calls come from the whole dose curve. Residues, ends and D or L forms follow the SMILES beside them.
# Key:
# [1] = target: Thyrotropin receptor (Homo sapiens) (UniProt P16473); assay: qHTS assay to identify small molecule agonists of the thyroid stimulating hormone receptor (TSHR) signaling pathway (AID 1224843); settings: TSHR-HEK293 cells, cAMP HTRF, agonist mode, 30 min; series mostly up to 92.4 µM; note: nearly all actives have a fitted effect of over 45% in size
# Sequence of Thyrotropin receptor (Homo sapiens) (P16473 whole entry, looked up): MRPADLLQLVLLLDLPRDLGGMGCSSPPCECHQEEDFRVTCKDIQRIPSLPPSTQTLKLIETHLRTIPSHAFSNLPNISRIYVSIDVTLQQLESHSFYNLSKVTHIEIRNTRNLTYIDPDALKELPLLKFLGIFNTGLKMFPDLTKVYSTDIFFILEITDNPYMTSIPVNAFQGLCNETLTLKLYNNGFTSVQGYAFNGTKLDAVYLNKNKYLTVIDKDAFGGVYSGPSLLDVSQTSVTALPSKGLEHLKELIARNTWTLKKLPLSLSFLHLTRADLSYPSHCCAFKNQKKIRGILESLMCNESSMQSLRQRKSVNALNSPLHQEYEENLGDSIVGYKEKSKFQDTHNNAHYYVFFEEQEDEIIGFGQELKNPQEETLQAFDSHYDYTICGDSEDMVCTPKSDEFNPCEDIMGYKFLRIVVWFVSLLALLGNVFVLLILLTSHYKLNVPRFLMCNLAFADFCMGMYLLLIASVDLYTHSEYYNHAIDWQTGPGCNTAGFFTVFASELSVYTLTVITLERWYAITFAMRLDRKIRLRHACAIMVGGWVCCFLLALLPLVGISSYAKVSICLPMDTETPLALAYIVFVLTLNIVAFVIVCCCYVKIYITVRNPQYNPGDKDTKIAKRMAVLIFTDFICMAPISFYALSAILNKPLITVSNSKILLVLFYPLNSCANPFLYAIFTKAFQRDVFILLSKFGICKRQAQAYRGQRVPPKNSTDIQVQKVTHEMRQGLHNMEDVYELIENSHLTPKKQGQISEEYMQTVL
# How it was run: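 HEK293 cells stably bearing the thyrotropin receptor were plated at 800 cells/well and challenged with compound (30 min, RT). Accumulated cAMP was quantified via cAMP-d2 competing for cryptate-tagged antibody.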
# [2] = qHTS assay to identify small molecule agonists of the hypoxia (HIF-1) signaling pathway - cell viability counter screen (AID 1224844); settings: HRE-bla ME-180 viability, CellTiter-Glo luminescence, 17 h; series mostly up to 76.8 µM; note: nearly all actives have a fitted effect of over 50% in size
# How it was run: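 ME-180 HRE-bla cells, 2,000/well, 0.5% dialyzed FBS; 5 hr settle, 17 hr compound at 37C/5% CO2; CCF4-AM reporter read first, then CellTiter-Glo luminescence after 30 min RT.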
# [3] = qHTS assay to identify small molecule agonists of the hypoxia (HIF-1) signaling pathway (AID 1224846; active = well fitted activation curve with a large enough effect in the signal ratio in the repeat runs, not every such curve was filed as active; the % refers to the signal ratio); settings: HRE-bla ME-180 cells, beta-lactamase ratio, 17 h; series mostly up to 76.8 µM
# How it was run: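 Cell line: CellSensor HRE-bla ME-180; 2,000 cells/well; 0.5% dialyzed FBS; 5 h preincubation; DMSO compound pin transfer; 17 h, 37C, 5% CO2; CCF4-AM added; bla FRET signal scored for activation.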
# [4] = qHTS assay to identify small molecule agonists of H2AX - cell viability counter screen (AID 1224847); settings: CHO-K1 viability, CellTiter-Glo luminescence, 3 h; series mostly up to 154 µM;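 note: wild-type CHO-K1 cells; top concentration of the series differs between compounds; nearly all actives have a fitted effect of over 30% in size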
# How it was run: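 Cells plated first: CHO-K1, 1000 per well in 10% FBS medium, incubated overnight at 37C. Then 15-point compound titration added (final DMSO 0.76%) for 3 hr. Finally CellTiter-Glo added and luminescence read.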
# [5] = qHTS assay to identify small molecule antagonists of the estrogen related receptor (ERR) signaling pathway from Tox21 library (AID 1224848; active = well fitted curve in the direction sought with a large enough effect in the repeat runs; an effect the other way counts as inactive or inconclusive; note: nearly all actives have a fitted effect of over 50% in size); settings: ERR reporter cell line, luciferase antagonist mode, 18 h; series mostly up to 92.4 µM
# How it was run: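 Reading was by luminescence 30 min after ONE-Glo addition. Before that, ERR cells at 2,000 per well had rested 6 h at 37 C/5% CO2 and then received pin-tooled compounds in DMSO for 18 h at 37 C.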
# [6] = qHTS assay to identify small molecule agonists of the estrogen related receptor (ERR) signaling pathway from Tox21 library (AID 1224849); settings: ERR reporter cell line, ONE-Glo luciferase, 18 h; note: nearly all actives have a fitted effect of over 15% in size
# How it was run: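 ERR cells, 6 h pre-incubation 37 C/5% CO2; cpd in DMSO pinned; 18 h 37 C; ONE-Glo added, 30 min RT; luminescence read. Agonist mode, qHTS.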
# [7] = qHTS RealTime-Glo MT Cell Viability Assay in HepG2 cells - 24 hour (AID 1224867; active = well fitted curve in the direction sought with a large enough effect in the repeat runs; an effect the other way counts as inactive or inconclusive; note: nearly all actives have a fitted effect of over 50% in size); settings: RealTime-Glo luminescence; series mostly up to 76.8 µM
# How it was run: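 HepG2 cells (600/well) were dispensed with RealTime-Glo reagents, incubated 5 h at 37 °C, then treated with compounds in DMSO for up to 40 h. Nonlytic NanoLuc luminescence reflecting viable cells was read at each stated time point.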
# [8] = qHTS RealTime-Glo MT Cell Viability Assay in HEK293 cells - 32 hour (AID 1224868; active = well fitted curve in the direction sought with a large enough effect in the repeat runs; an effect the other way counts as inactive or inconclusive; note: nearly all actives have a fitted effect of over 50% in size; note: potency is the fitted concentration of half-maximal effect); settings: RealTime-Glo luminescence; series mostly up to 76.8 µM
# How it was run: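 HEK293 cells seeded with NanoLuc/prosubstrate reagent, rested 5 h at 37 C, then dosed and kept at 37 C up to 40 h. Nonlytic real-time luminescence from viable cells read at 0, 8, 16, 24, 32 and 40 h.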
# [9] = A CellTox Green Cytotoxicity Assay to monitor cytotoxicity in HEK293 cells - 0 hour (AID 1224869; active = well fitted curve in the direction sought with a large enough effect in the repeat runs; an effect the other way counts as inactive or inconclusive; note: nearly all actives have a fitted effect of over 50% in size); settings: CellTox Green fluorescence; series mostly up to 76.8 µM
# How it was run: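 Nonlytic real-time cytotoxicity: HEK293 + CellTox Green reagent plated, 5 h preincubation, pintool compound addition (23 nL in DMSO), 37 C for 40 h, fluorescence measured at successive time points.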
# [10] = qHTS assay to identify small molecule agonists of H2AX (AID 1224845; active = well fitted activation curve with a large enough effect in the signal ratio in the repeat runs, not every such curve was filed as active; the % refers to the signal ratio); settings: CHO-K1 phospho-H2AX Ser139 HTRF, 3 h; series mostly up to 154 µM
# How it was run: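 Phospho-H2AX Ser139 measured by HTRF (ex 320 nm; em 665 and 620 nm) after 24 hr antibody incubation. Compounds, 15 concentrations, 0.76% DMSO, were applied to CHO-K1 cells for 3hr at 37C before lysis.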
SMILES,outcome [1],Potency [2],outcome [3],outcome [4],Potency [5],"activity change, positive = activation ([6]; at 42.5 µM (top of the series))","activity change, positive = activation ([6]; at 92.4 µM (top of the series))",Potency [7],Potency [8],outcome [9],outcome [10]
CCCCC(CC)COC(=O)/C=C/c1ccc(OC)cc1 (configuration not stated),inactive,inactive,inactive,inactive,inactive,-9.11% (inactive),7.09% (inactive) and -5.92% (inactive),inactive,inactive,inactive,–
O=c1ccc2ccccc2o1,inactive,inactive,inactive,inactive,–,–,–,inactive,inactive,inactive,–
O=C(c1ccccc1)C(O)c1ccccc1 (configuration not stated),inactive,inactive,inactive,inactive,–,–,–,inactive,inactive,inactive,inactive
O=C(O)CCCCCCCC(=O)O,inactive,inactive,–,inactive,–,–,–,inactive,–,inactive,inactive
Cc1cc(=O)n(-c2ccccc2)n1C,–,inactive,–,inactive,inactive,4.6% (inactive),1.91% (inactive) and 2.64% (inactive),inactive,–,inactive,inactive
O=C(O)C(=O)O,inactive,inactive,inactive,inactive,–,–,–,inactive,–,inactive,–
O=C(C1CCCCC1)N1CC(=O)N2CCc3ccccc3C2C1 (configuration not stated),–,inactive,–,inactive,inactive,-13.9% (inactive),-22.9% (inactive) and -18.8% (inactive),inactive,–,inactive,–
Nc1ccc(S(=O)(=O)c2ccc(N)cc2)cc1,inactive,inactive,–,inactive,–,–,–,inactive,inactive,inactive,–
CC(=O)Nc1nnc(S(N)(=O)=O)s1,inactive,inactive,inactive,inactive,–,–,–,inactive,–,inactive,–
O=C(O)c1[nH]n(-c2ccc(S(=O)(=O)O)cc2)c(=O)c1N=Nc1ccc(S(=O)(=O)O)cc1,inactive,inactive,inactive,inactive,–,–,–,inactive,–,inactive,–
O=C(c1ccccc1)c1ccccc1,–,inactive,inactive,inactive,–,–,–,inactive,–,inactive,–
NC(N)=NC(=O)c1nc(Cl)c(N)nc1N,inactive,inactive,–,inactive,–,–,–,inactive,–,inactive,–
O=S(=O)(O)c1ccc2cc(O)ccc2c1,–,inactive,inactive,inactive,–,–,–,inactive,–,inactive,inactive
Nc1ccc(S(=O)(=O)Nc2nccs2)cc1,inactive,inactive,–,inactive,inactive,5.51% (inactive),-7.05% (inactive) and 5.21% (inactive) and 6.11% (inactive),inactive,inactive,inactive,–
Cc1cc(=O)[nH]c(=S)[nH]1,inactive,inactive,inactive,inactive,–,–,–,inactive,–,inactive,–
NC(=O)NC1NC(=O)NC1=O (configuration not stated),inactive,inactive,inactive,inactive,–,–,–,inactive,inactive,inactive,–
O=C(O)CCCCC(=O)O,inactive,inactive,inactive,inactive,–,–,–,inactive,–,inactive,–
CCC1(c2ccccc2)C(=O)NCNC1=O,inactive,inactive,–,inactive,–,–,–,inactive,–,inactive,–
NC(=O)c1cnccn1,–,inactive,–,inactive,inactive,4.26% (inactive),-0.224% (inactive) and -0.902% (inactive),inactive,–,inactive,–
O=C(O)c1cccc([N+](=O)[O-])c1,–,inactive,inactive,inactive,–,–,–,inactive,inactive,inactive,–
NNC(=O)c1ccncc1,inactive,inactive,–,inactive,inactive,-2.18% (inactive) and 2.7% (inactive),-1.91% (inactive),inactive,–,inactive,–

SMILES,outcome [1],Potency [2],outcome [3],outcome [4],Potency [5],"activity change, positive = activation ([6]; at 42.5 µM (top of the series))","activity change, positive = activation ([6]; at 92.4 µM (top of the series))",Potency [7],Potency [8],outcome [9],outcome [10]
CCCNC(=O)NS(=O)(=O)c1ccc(Cl)cc1,inactive,inactive,inactive,inactive,–,–,–,inactive,–,inactive,–
N=C(N)c1ccc(OCCCCCOc2ccc(C(=N)N)cc2)cc1,inactive,inactive,inactive,inactive,–,–,–,inactive,–,inactive,–
Cn1cc[nH]c1=S,inactive,inactive,–,inactive,–,–,–,inactive,inactive,inactive,–
Cc1ccc(S(=O)(=O)NC(=O)NN2CCCCCC2)cc1,inactive,inactive,–,inactive,inactive,-3.23% (inactive),-0.537% (inactive) and -0.346% (inactive),inactive,–,inactive,–
COC(=O)[C@H](Cc1ccccc1)NC(=O)[C@@H](N)CC(=O)O (H-Asp-Phe-OMe),inactive,inactive,inactive,inactive,–,–,–,inactive,–,inactive,–
CCCCOC(=O)CC(CC(=O)OCCCC)(OC(C)=O)C(=O)OCCCC,–,inactive,inactive,inactive,–,-18.7% (inactive),-11.9% (inactive) and -24.8% (inactive),inactive,inactive,inactive,–
O=NO,inactive,inactive,inactive,inactive,–,–,–,inactive,–,inactive,–
Cc1ccc(O)cc1,inactive,inactive,–,inactive,–,–,–,inactive,inactive,inactive,–
COc1c2occc2cc2ccc(=O)oc12,inactive,inactive,–,inactive,–,–,–,inactive,inactive and 21.9 µM (active),inactive,–
CCCC(O)C(CC)CO (configuration not stated),–,inactive,inactive,inactive,–,–,–,inactive,–,inactive,inactive
O=C(O)c1cc(N=Nc2ccc(S(=O)(=O)Nc3ccccn3)cc2)ccc1O,inactive,inactive,–,inactive,–,–,–,inactive,–,inactive,–
CNC[C@H](O)c1cccc(O)c1,–,inactive,inactive,inactive,inactive,5.4% (inactive),-1.31% (inactive) and 0.843% (inactive),inactive,inactive,inactive,inactive
CC(O)CN(CCN(CC(C)O)CC(C)O)CC(C)O (configuration not stated),inactive,inactive,–,inactive,–,–,–,inactive,inactive,inactive,–
O=C(O)CS,–,inactive,–,inactive,–,–,–,inactive,–,inactive,inactive
Cc1cn([C@H]2C[C@H](N=[N+]=[N-])[C@@H](CO)O2)c(=O)[nH]c1=O,–,inactive,–,inactive,inactive,1.9% (inactive),1.55% (inactive) and -3.89% (inactive),inactive,–,inactive,–
Cc1ccc(C)c(OCCCC(C)(C)C(=O)O)c1,inactive,inactive,–,inactive,–,–,–,inactive,inactive,inactive,–
CC(=O)NS(=O)(=O)c1ccc(N)cc1,–,inactive,–,inactive,–,–,–,inactive,–,inactive,inactive
Oc1ccc(/C=C/c2cc(O)cc(O)c2)cc1,inactive,inactive,–,–,inactive,132% (active),0.861% (active) and 27.4% (active),inactive,19.7 µM (active),inactive,–
C/C=C/c1ccc(OC)cc1,inactive,inactive,inactive,inactive,–,–,–,inactive,–,inactive,–
C[C@]12C=CC(=O)C=C1CC[C@@H]1[C@@H]2[C@@H](O)C[C@@]2(C)[C@H]1CC[C@]2(O)C(=O)CO,–,inactive,–,inactive,–,–,–,inactive,inactive,inactive,–
